# Data: PubChem BioAssay (EPA / NIEHS)
# Where a structure was tested more than once in an assay, its records may differ in their call. Calls of active or inactive are those of the source. How the source made its calls: active means hit-call score of the fitted dose curve at least 0.9, where 1 is the maximum; inactive means score below 0.9.
# Assay: ATG_TCF_b_cat_CIS: Attagene CIS-FACTORIAL HepG2 Assay for human T-Cell-Factor with beta-catenin (TCF/b-cat) (AID 2282965)
# Conditions: HepG2 TCF/beta-catenin cis-reporter transcription, actives raise or lower the signal
# Protocol: ATG_CIS is a cell-based, multiplexed-readout assay that uses HepG2, a human liver cell line, with measurements taken at 24 hours after chemical dosing in a 24-well plate.ATG_TCF_b_cat_CIS is one of 52 assay component(s) measured or calculated from the ATG_CIS assay. It is designed to make measurements of mRNA induction, a form of inducible reporter, as detected with fluorescence intensity signals by Reverse transcription polymerase chain reaction (RT-PCR) and Capillary electrophoresis technology.Data from the assay component ATG_TCF_b_cat_CIS was analyzed into 1 assay endpoint. This assay endpoint, ATG_TCF_b_cat_CIS, was analyzed with bidirectional fitting relative to DMSO as the negative control and baseline of activity. Using a type of inducible reporter, measures of mRNA for gain or loss-of-signal activity can be used to understand the reporter gene at the transcription factor-level as they relate to the gene TCF7 and TCF7L2 and LEF1 and TCF7L1. Furthermore, this assay endpoint can be referred to as a primary readout, because this assay has produced multiple assay endpoints where this one serves a reporter gene function. To generalize the intended target to other relatable targets, this assay endpoint is annotated to the dna binding intended target family, where the subfamily is HMG box protein.
# Human liver HepG2 cells are transiently transfected with multiple reporter transcription units (MRTUs) in 6-well plates using FuGene 6 reagent (Roche; 3 ml FuGene/1 mg DNA). The MRTU constructs are regulated by a cis-regulating element (promoter). […] A major difference between the CIS and TRANS system is that in CIS activities of endogenous TFs are measured, whereas the TRANS assay evaluates changes in activities of exogenous, chimeric NR-Gal4 proteins. […] At the end of 24 hour incubation, total RNA was isolated using TriZol reagent (Invitrogen). The isolated RNA is then reverse-transcribed using oligo(dT) primer and Mo-MLV reverse transcriptase (Invitrogen) with DNAse I (Ambion) treatment for 30 min. The one-tenth of the produced cDNA was amplified by PCR using Taq DNA polymerase (Invitrogen) and two reporter sequence-specific primers. The PCR products were fluorescently labeled by primer extension with 6-arboxyfluorescein (6-FAM) 5'-labeled reporter sequence-specific primer (2 min at 95 C, 20 s at 68 C and 10 min at 72 C) and these products were digested with 5U of HpaI (New England Biolabs) for 2h at 37 C. The fragments were purified using Qiaquick PCR columns (Qiagen), analyzed on an ABI 3130xL genetic analyzer (Applied Biosystems) with peak positions identified by using a set of X-rhodamine (ROX)-labeled MapMarker1000 molecular weight standards (BioVentures). The raw capillary electrophoresis data was processed using Attagraph software (Attagene).
SMILES,AC50,outcome
Cn1sccc1=O,92.9 µM (active),
CCCC=O,,inactive
CCOC(C)=O,,inactive
CN(C)CCOC(c1ccccc1)c1ccccc1,,inactive
O=C1NS(=O)(=O)c2ccccc21,,inactive
CCc1cccc(CC)c1N(COC)C(=O)CS(=O)(=O)O,,inactive
O=S(=O)(O)c1ccc2cc(O)ccc2c1,,inactive
Nc1cc(Cl)c(-c2cc(Cl)c(N)cc2Cl)cc1Cl,,inactive
Oc1c(Cl)cc(Cl)cc1Sc1cc(Cl)cc(Cl)c1O,,inactive
NC(C(F)(F)F)C(F)(F)F,,inactive
CCCCCCCCC(C)=O,,inactive
COC(=O)C(F)(F)C(F)(F)C(F)(F)F,,inactive
CCC(=O)C=Cc1ccc(OC)cc1,,inactive
CCCCCCCCCCCC(=O)NCCCN(C)C,17.5 µM (active),
COc1cccc(O)c1,,inactive
O=S(=O)(O)c1ccccc1,,inactive
CCCCc1ccc2ccccc2c1S(=O)(=O)O,,inactive
C=Cc1ccc(O)c(OC)c1,,inactive
O=C(C=C(O)C(F)(F)F)C(F)(F)F,,inactive
CC[N+](CC)(CC)Cc1ccccc1,,inactive

SMILES,AC50,outcome
C[N+](C)(CCCNS(=O)(=O)CCC(F)(F)C(F)(F)C(F)(F)C(F)(F)C(F)(F)C(F)(F)F)CC(=O)[O-],0.000979 µM (active),
COc1ccc(C#N)cc1,,inactive
C=CCOCC(CO)(CO)CO,,inactive
CCCCCCC(C)(C)C(=O)O,,inactive
CCOC=O,,inactive
Cc1ccc2ccc3ccc(C)cc3c2c1,,inactive
Nc1ccc(O)c(C(=O)O)c1,,inactive
O=C(F)C(F)(F)C(F)(F)C(F)(F)C(F)F,,inactive
C=C(c1ccc(C(=O)O)cc1)c1cc2c(cc1C)C(C)(C)CCC2(C)C,13.7 µM (active),inactive
C[C@]12CC[C@@H]3c4ccc(O)cc4CC[C@H]3[C@@H]1C[C@@H](O)[C@@H]2O,,inactive
Cc1cc(Cc2cc(C)cc(C(C)(C)C)c2O)c(O)c(C(C)(C)C)c1,180 µM (active),
CC(=O)CC(C)C,,inactive
CCOC(=O)c1nc(C(Cl)(Cl)Cl)n(-c2ccc(Cl)cc2Cl)n1,,inactive
CC(C)[C@@H]1CC[C@@H](C)C[C@H]1O,,inactive
C=CC(=O)OCCN(CC)CC,,inactive
OCC(F)(F)C(F)(F)C(F)(F)C(F)(F)C(F)(F)C(F)(F)C(F)(F)C(F)(F)C(F)(F)C(F)(F)C(F)(F)F,,inactive
CCCCc1oc2ccccc2c1C(=O)c1cc(I)c(OCCN(CC)CC)c(I)c1,,inactive
CCC(C)c1nccnc1OC (stereo not given),,inactive
O=C(O)C(=O)O,,inactive
